Results reported in PubChem BioAssay AID2315 (National Center for Advancing Translational Sciences (NCATS), 2010).
The campaign covered roughly 290,000 compounds. About 27,000 (9.3%) were called active. No stated cut-off is given here; in the data, active means inhibition mostly above about 28% (no sharp cut-off); inactive means mostly below about 43%. The entries come from a sample that favours actives as a whole.

Experiment: A qHTS for Small Molecule Inhibitors of Shiga Toxin; further: 0% is about no effect
Conditions: Vero cells, Shiga toxin protein synthesis inhibition reporter; at 38.7 µM, stronger effect = higher value

SMILES | inhibition
COCCn1c(SCC(=O)N2CCCCCC2)nc2c(c1=O)SCC2 | -16.9% (inactive)
Cc1cc(NS(=O)(=O)c2ccc(NC(=O)c3cccnc3)cc2)nc(C)n1 | 2.23% (inactive)
C[C@@H](NC(=O)[C@@H]1Cc2ccccc2CN1)C(=O)NC1CCCC1 | -1.81% (inactive)
CC(C)Cc1cc(C(=O)Nc2cc(Br)ccc2O)no1 | 85.5% (active)
O=c1c2c(nc3nc[nH]n13)CCC2 | 11.8% (inactive)
COc1ccc2cc(S(=O)(=O)Nc3ccccn3)ccc2c1 | -1.18% (inactive)
Cc1cccc(-n2c(C)nc3cc(C(=O)N4CCC5(CC4)OCCO5)ccc32)c1 | 13.6% (inactive)
Cc1ccc(C(=O)c2coc3ccc(O)c(CN(C)C)c23)cc1 | -0.742% (inactive)
O=C(/C=C/c1ccc2c(c1)OCCO2)c1ccc(O)cc1 | 56.9% (active)
O=C(CSc1nnnn1C1CCCC1)N1CCCCC1 | 110% (active)
COc1ccc(OCc2cccc(C(=O)N3CCCC3)c2)cc1 | 147% (active)
CC1CN(C(=S)Nc2ccccc2F)CC(C)O1 (configuration not stated) | -12% (inactive)
O=C(/C=C/c1ccc([N+](=O)[O-])cc1)NCCSCc1ccco1 | -2.44% (inactive)
CCOC(=O)Cc1csc(NC(NC(=O)OCC)(C(F)(F)F)C(F)(F)F)n1 | -12.7% (inactive)
COc1ccc(NC(=O)c2cn(-c3ccccc3)nc2SC)cc1 | 43.3% (active)
CCOc1ccc(N(CC(=O)NCCc2ccc(F)cc2)S(=O)(=O)c2ccccc2)cc1 | 10.2% (inactive)
Cc1ccc2nc(SCC(=O)NC3CCCC3)[nH]c2c1 | -2.14% (inactive)
O=C(C1=C(O)C(=O)N(c2ncccn2)C1c1cccs1)c1ccco1 (configuration not stated) | -18.4% (inactive)
COc1cccc(NC(=O)CN(C)C(=O)Cc2ccc(Cl)cc2Cl)c1 | -4.77% (inactive)
CCOCCCNC(=O)c1cn(CC(C)C)c(=O)c2c1c1ccccc1n2C | -4% (inactive)
Cc1nn(Cc2ccccc2)c(Cl)c1C(=O)OC1CCOC1=O (configuration not stated) | -17.1% (inactive)
CC(=O)c1cccc(NC(=O)C2CCN(C(=O)c3ccccc3Cl)CC2)c1 | -18.7% (inactive)
Cc1cccc(N(Cc2ccccc2)C(=O)c2ccccc2F)c1 | 41.2% (inactive)
COc1ccc(-c2nonc2NC(=O)c2oc3ccc(F)cc3c2C)cc1OC | -3.6% (inactive)
O=C(Nc1ccc(S(=O)(=O)Nc2nccs2)cc1)c1cccc(S(=O)(=O)N2CCOCC2)c1 | -3.68% (inactive)

SMILES | inhibition
Cc1ccc(-c2nc3ccccc3[nH]2)cc1N | 106% (active)
Cc1cccc(NC(=O)c2ccc(COc3ccccc3[N+](=O)[O-])o2)n1 | 32.9% (inactive)
Cc1ccc(C(=O)NC(=S)NCc2cccnc2)cc1 | 56% (active)
COc1ccccc1N1CCN(C(=O)c2c(-c3c(Cl)cccc3Cl)noc2C)CC1 | -7.02% (inactive)
CCC(NC(=O)C1CCCC1)c1ccc(C)cc1 (configuration not stated) | -3.88% (inactive)
CCn1c(=O)n(CC)c2cc(N3CCCC3)c(NC(=O)c3ccccc3Br)cc21 | -6.78% (inactive)
COC(=O)c1ccc(NC(=O)c2cc(Cl)ccc2OC)cc1 | 1.91% (inactive)
CNC(=O)c1csc(-c2ccccc2)n1 | 25.9% (inactive)
O=C(Nc1ccc(-c2cscn2)cc1)C1CCCN(Cc2ccc(CO)o2)C1 (configuration not stated) | 7.25% (inactive)
CC1=C(C(=O)OC(C)(C)C)C(c2ccc(Br)cc2)NC(=O)N1CCCC(=O)O (configuration not stated) | 9.92% (inactive)
O=C(NCCN1CCOCC1)c1ccc2c(c1)N(Cc1ccc(Cl)cc1)CCS2 | -14% (inactive)
N/C(=N\OC(=O)COc1ccc([N+](=O)[O-])cc1)c1ccc(Br)cc1 | 2.73% (inactive)
CCCC(=O)n1nc(-c2ccccc2)nc1N | 17.2% (inactive)
Cc1cccc(N=C2NC(=O)/C(=C/c3cn(C)c4ccccc34)S2)c1 | -7.28% (inactive)
COc1ccc(OC)c(C(C)NC(=S)Nc2ccc(S(=O)(=O)Nc3ncccn3)cc2)c1 (configuration not stated) | -14% (inactive)
CCCOC(=O)Nc1sc2c(c1C(=O)OCC)CCC2 | -17.5% (inactive)
CCOc1ccc(C(=O)Nc2nccs2)cc1[N+](=O)[O-] | 69.4% (active)
CN1CCC(=O)N([C@H](CO)Cc2ccccc2)CC1 | -4.98% (inactive)
Cc1c(NC(=O)c2cc(-c3ccc(Br)cc3)on2)c(=O)n(-c2ccccc2)n1C | 20% (inactive)
Cc1ccc(Cn2c(=N)c(S(=O)(=O)c3ccc(C)cc3)cc3c(=O)n4ccccc4nc32)cc1 | -2.01% (inactive)
Cc1cc(C)nc(N/N=C/c2c(CO)cnc(C)c2O)n1 | 3.16% (inactive)
O=C(c1ccc(Cl)cc1)n1cnc2ccccc21 | -4.02% (inactive)
CCOCCCNC(=O)C1(O)c2cc(Br)ccc2NC(=O)N1c1ccc(C)c(C)c1 (configuration not stated) | -7.51% (inactive)
CCSc1nc(O)c(C(c2cccc(OC)c2)c2c(O)nc(SCC)[nH]c2=O)c(=O)[nH]1 | 19.1% (inactive)
CC(C)OC(=O)c1ccc(COc2ccc3ccc(=O)oc3c2)o1 | 56.4% (active)

SMILES | inhibition
CS(=O)(=O)c1ccc2nc(NC(=O)c3ccc(Cl)nc3)sc2c1 | 70.7% (active)
Cc1cc2cc3c(cc2nc1SCC(=O)Nc1c(C)cccc1C)CCC3 | -6.77% (inactive)
Cc1ccc(CS(=O)(=O)CCC(=O)NCc2ccc(F)cc2)cc1 | -8.45% (inactive)
CCCc1cc(=O)oc2c(C)c(OCC(=O)Nc3ccccn3)ccc12 | 97.8% (active)
COc1cccc(OC)c1C(=O)NC(=S)Nc1ccc(N2CCOCC2)c(Cl)c1 | 44.5% (inactive)
O=C(CSc1ncccn1)NC(=O)NCc1ccccc1 | 34.2% (inactive)
Cc1cccc(OCc2ccc(C(=O)Nc3ccc(F)cc3)cc2)c1 | -8.13% (inactive)
CCC(C)c1ccc(NC(=S)N2CCCC2)cc1 (configuration not stated) | 68% (active)
CCc1ccc(NC2Nc3cc(C)nn3S2)cc1 (configuration not stated) | 52% (active)
Cc1nonc1NC(=O)c1ccccc1Br | 30.3% (inactive)
CCc1nc2sc(C(=O)O)c(N)c2c2c1CCCC2 | -12.9% (inactive)
CCOc1ccc(N(CC(=O)NCCOc2ccccc2OC)S(=O)(=O)c2ccccc2)cc1 | 21.1% (inactive)
Cc1ccc2nc(-c3ccc(Br)cc3)cn2c1 | 23.9% (active)
Cc1cccc(C)c1NC(=S)N1CCCCCC1 | -6.49% (inactive)
CCCCN(C)CCCNC(=O)c1cc(-c2cccs2)nc2ccccc12 | -4.77% (inactive)
CCn1c(CSc2nc(C)cc(C)n2)nnc1SCC(N)=O | -9.49% (inactive)
C/C(=N\NC(=O)c1ccccc1C)c1ccc(N2CCOCC2)cc1 | 40.6% (inactive)
COc1ccc(CCNC(=O)CN2C(=O)CCSc3ccccc32)c(OC)c1 | -7.21% (inactive)
Oc1ccc(-c2[nH]ncc2-c2nc3ccccc3s2)c(O)c1 | 13.6% (inactive)
COc1cccc(OCCOc2cccc(/C=N/n3cnnc3)c2)c1 | 41.7% (active)
COC(=O)c1c(-c2ccc(C)cc2)csc1N | -0.659% (inactive)
COc1ccc(C(=O)NCc2cn3ccccc3n2)cc1 | 8.12% (inactive)
CCN(CC)C(=O)C(=O)Nc1cccc(Br)c1 | 106% (active)
COc1ccc(C(=O)Nc2ccc(NC(=O)C(C)C)nc2)cc1 | 22.3% (inactive)
Cc1c(Cl)cccc1NC(=S)NCC(O)c1ccccc1 (configuration not stated) | 8.12% (inactive)

SMILES | inhibition
CN1CCN(C(=O)C(=O)c2cn(CC(=O)N3CCCC3)c3ccccc23)CC1 | -13% (inactive)
CCSc1ccccc1C(=O)Nc1ccc2c(c1)OCO2 | 45.1% (inactive)
CC(=O)Nc1ccc(S(=O)(=O)NC2(C(F)(F)F)C(=O)Nc3c2c(=O)[nH]c(=O)n3Cc2ccccc2)cc1 (configuration not stated) | -2.93% (inactive)
Cc1cc(C)c(OCC(=O)N(Cc2cccs2)C2CCS(=O)(=O)C2)c(C)c1 (configuration not stated) | 12.7% (inactive)
O=C(Nc1nnc(SCc2c(Cl)cccc2Cl)s1)C1CCCO1 (configuration not stated) | 86.4% (inactive)
CN1CN(C)c2ccc([N+](=O)[O-])c3cccc1c23 | 4.19% (inactive)
O=C(N/N=C/c1ccc(O)c2ccccc12)c1cccnc1 | 24.3% (inactive)
CCCc1nnc(NC(=O)CCC(=O)NC2CC2)s1 | -4.93% (inactive)
CCCCn1c(N)c(N(CCOC)C(=O)c2oc3ccc(OC)cc3c2C)c(=O)[nH]c1=O | -5% (inactive)
Cc1ccc(C)c(NC(CC(=O)c2ccccc2)C(=O)OCC(=O)c2cccs2)c1 (configuration not stated) | -2.14% (inactive)
C=CCOC(=O)C1=C(C)NC(C)=C(C(=O)OCC=C)C1c1cccs1 | 86.3% (active)
CN1C(=O)c2ccc(C(=O)Nc3ccc(Br)cn3)cc2C1=O | -3.25% (inactive)
CS(=O)(=O)N(Cc1ccccc1)c1ccc(C(=O)NN=C2CCCCCC2)cc1 | 0.281% (inactive)
Cc1cccc(C)c1NC(=O)CSc1nc2c([nH]1)c(=O)n(C)c(=O)n2C | -8.9% (inactive)
CCN1CCC(=NNC(=O)c2ccc(C)c([N+](=O)[O-])c2)CC1 | 14.2% (inactive)
CN(C)c1ccc(/C=C2\NC(=S)N(Cc3ccccc3)C2=O)cc1 | 3.47% (inactive)
Cc1cc(N)n2nc(-c3ccc(C(C)(C)C)cc3)cc2n1 | 88.7% (active)
Cc1cc(C(=O)NCCc2ccc(Cl)cc2)c(C)o1 | 87.4% (active)
CC(C)c1ccc(/C=C2\NC(=O)NC2=O)cc1 | 38.8% (inactive)
COc1ccc(CCNCc2c(-c3ccccc3)n(C)c3ccccc23)cc1 | 11.5% (inactive)
COc1ccc(C)cc1Nc1n[n+](-c2ccccc2)c(-c2cccc(Cl)c2Cl)s1 | -3.92% (inactive)
CC(C)(C)NCc1cc(Br)ccc1OC1CCCC1 | -3.59% (inactive)
